From PubChem BioAssay
Inconclusive results are not listed. Activity calls are given as the source filed them.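 The calls were made as follows, unless noted: active = Her2 level under about 52% in both replicate screens, with viability over 70% of control (limit read from the data); inconclusive = Her2 under the limit in one screen only, or viability under 70%; inactive = Her2 level above the set limit.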

Tests used:
[1] = Her2 expression decrease, cell viability multiplex – SKBR3 breast tumor cells, AlphaScreen, ATP viability, primary screen (AID 461); details: SKBR3 Her2 protein level, 18-24 h, measured here: SKBR3 viability, ATP luminescence, at 10 µM;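 as to Her2 level: lower value means less Her2 protein in the cells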;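 as to viability: percent of carrier control wells set as 100% viability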
[2] = molecular target: Receptor tyrosine-protein kinase erbB-2 (Homo sapiens) (UniProt P04626); assay: as above; details: 18-24 h, at 10 µM, stronger effect = lower value
Receptor tyrosine-protein kinase erbB-2 (Homo sapiens), sequence (P04626 whole entry, looked up): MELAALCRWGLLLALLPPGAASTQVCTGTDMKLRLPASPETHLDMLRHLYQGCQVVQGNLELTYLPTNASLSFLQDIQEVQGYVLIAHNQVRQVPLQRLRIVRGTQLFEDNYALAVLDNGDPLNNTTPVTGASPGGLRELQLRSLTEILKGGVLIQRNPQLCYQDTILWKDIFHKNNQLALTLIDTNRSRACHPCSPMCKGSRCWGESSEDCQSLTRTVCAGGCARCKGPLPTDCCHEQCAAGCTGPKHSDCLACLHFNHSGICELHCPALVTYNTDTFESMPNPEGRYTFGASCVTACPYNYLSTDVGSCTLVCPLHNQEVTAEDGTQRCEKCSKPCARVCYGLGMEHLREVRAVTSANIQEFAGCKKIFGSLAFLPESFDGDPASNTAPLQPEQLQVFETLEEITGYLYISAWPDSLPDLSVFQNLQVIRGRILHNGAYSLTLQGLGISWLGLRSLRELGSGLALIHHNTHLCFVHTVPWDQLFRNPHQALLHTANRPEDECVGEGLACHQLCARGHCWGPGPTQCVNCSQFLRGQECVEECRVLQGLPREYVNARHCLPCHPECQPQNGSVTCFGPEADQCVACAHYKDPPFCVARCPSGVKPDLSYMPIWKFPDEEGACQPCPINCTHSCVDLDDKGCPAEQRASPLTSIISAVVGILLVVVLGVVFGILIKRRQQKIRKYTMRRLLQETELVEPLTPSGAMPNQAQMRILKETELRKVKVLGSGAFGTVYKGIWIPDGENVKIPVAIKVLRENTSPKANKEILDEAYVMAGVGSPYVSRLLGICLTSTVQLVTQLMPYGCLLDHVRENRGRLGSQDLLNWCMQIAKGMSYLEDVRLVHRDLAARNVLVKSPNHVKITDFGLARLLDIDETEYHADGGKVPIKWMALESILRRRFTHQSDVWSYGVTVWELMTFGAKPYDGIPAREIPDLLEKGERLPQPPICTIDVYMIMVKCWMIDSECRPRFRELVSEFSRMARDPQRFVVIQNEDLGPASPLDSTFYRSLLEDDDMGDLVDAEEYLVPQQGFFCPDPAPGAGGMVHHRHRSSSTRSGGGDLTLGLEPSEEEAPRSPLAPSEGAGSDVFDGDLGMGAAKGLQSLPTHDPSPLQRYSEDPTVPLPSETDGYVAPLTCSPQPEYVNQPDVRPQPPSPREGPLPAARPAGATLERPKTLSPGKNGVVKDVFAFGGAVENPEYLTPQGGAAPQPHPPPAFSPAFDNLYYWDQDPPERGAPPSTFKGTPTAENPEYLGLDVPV

[3] = reduced viability of SK-BR-3 breast cancer cells – cell-based, 24 h, human, pilot screen (AID 572;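 active = viability at or below 10% of carrier control in both of two separate runs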;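 also: compound exposure lasted between 18 and 24 h rather than exactly 24 h; 100% = carrier-treated control wells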); details: SK-BR-3 viability, CellTiter-Glo luminescence, at 10 µM, stronger effect = lower value
[4] = HUVEC growth inhibition – cell-based, human, primary screen (AID 575;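 active = viability at or below 30% in both replicate assays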;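 also: 100% = median of untreated cell wells with 0.1% DMSO on each plate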); details: HUVEC proliferation, CellTiter-Glo luminescence, 72 h; at 10 µM; stronger effect = lower value
[5] = H69AR cell proliferation blockers – human, duplicate replicates, primary screen (AID 580;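 active = viability at or under a set limit in both replicates, limit being median viability minus 3 SD, cut at about 48% in these data, passing the limit was not always enough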;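 also: 100% = mean luminescence of untreated wells and 0% = no signal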); details: H69AR lung tumor cells viability, ATP luminescence, 72 h; at 10 µM; stronger effect = lower value
[6] = MRP1 drug-resistance reversers in H69AR cells – cell-based, doxorubicin co-treatment, pilot screen (AID 601;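 active = viability loss from added drug above about 55%, and viability with drug at most 40%, in both replicates, limit read from the data, passing the limit was not always enough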); details: CellTiter-Glo, 72 h, at 10 µM; for differential viability (reversal): stronger effect = higher value
[7] = yeast transport mutant growth inhibition pilot in 384-well plates, post-Golgi transport modulator project (AID 636; in the data active = inhibition above about 31%); details: absorbance 615 nm, about 18 h, stronger effect = higher value
[8] = growth suppression of yeast trafficking mutant, preliminary HTS, modulators of trafficking downstream of Golgi apparatus project, 1536-format plate, OD 615 nm (AID 637; in the data active = inhibition above about 30%); details: yeast transport mutant growth, absorbance 615 nm, 18 h; stronger effect = higher value
[9] = S. cerevisiae growth inhibition in permissive medium (OD615), pilot counter-assay for S. cerevisiae lifespan shortening project, permissive growth control (AID 705;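 active = growth inhibition above 25% in both replicates, a cutoff set 3 SD above the mean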); details: OD615, 24 h, at 10 µM, stronger effect = higher value
[10] = S. cerevisiae growth inhibition in restrictive medium, OD615, pilot screen, restrictive growth control, yeast lifespan reduction project (AID 706;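 active = growth inhibition above a set limit, 3 SD over mean compound inhibition, in both replicates, cut at about 43% in these data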;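 also: modified DeaD lifespan yeast strain shifted to restrictive glucose medium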); details: OD615, 48 h, at 10 µM, stronger effect = higher value
[11] = doxorubicin toxicity protection in MRP-1 cells – H69AR cells, CellTiter-Glo, duplicate, MRP-1 activator project, pilot screen (AID 807;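 active = viability increase at or above a cutoff of the median across tested compounds plus 3 SD, cut at about 8.5% in these data, passing the limit was not always enough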;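 also: compound pretreatment 18-22 h then 72 h combined with doxorubicin; 0% = doxorubicin alone and 100% = vehicle without doxorubicin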); details: H69AR viability with doxorubicin, CellTiter-Glo luminescence; at 10 µM; stronger effect = higher value
[12] = viability of HCT116 without oncogenic beta-catenin – human colon tumor cells, pilot screen (AID 823;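 active = cell viability at or below a set limit in both duplicate runs, the limit being the all-compound median minus 4 SD, cut at about 23% in these data, passing the limit was not always enough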;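 also: 0% = wells killed by 20 µM Hyamine and 100% = untreated DMSO cell wells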); details: HCT116 beta-catenin knockout viability, CellTiter-Glo, 60 h; at 10 µM; stronger effect = lower value
[13] = viability of PTEN-null HCT116 cells – cell-based, HCT116 clonal line, CellTiter-Glo, pilot screen (AID 824;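 active = viability at or below 27.92% in each of two runs, the all-compound median minus 4 SD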;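 also: 0% = 20 µM Hyamine control and 100% = vehicle cell control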); details: HCT116 PTEN-deleted viability, 60 h, at 10 µM, stronger effect = lower value
[14] = RAM pathway blockade in budding yeast – dse1pr::URA3 reporter, 5-FOA selection, pilot screen (AID 869;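 active = inhibition over a set limit, the all-compound mean plus 3 SD, in both replicate runs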;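 also: 0% = DMSO wells with no growth and 100% = 10 µM 1-NA-PP1 with full growth; RAM network block rescues cells from 5-FOA so hits raise OD615 growth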); details: S. cerevisiae dse1pr::URA3 5-FOA growth, OD615, 2 d; at 10 µM; stronger effect = higher value; strain carries analog-sensitive mutant Cbk1 kinase
[15] = RAM signaling pathway blockade in yeast – S. cerevisiae, Pdr1DBD-CYC8 efflux-inhibited sensitized strain, primary screen (AID 1298;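 active = RAM network inhibition above 8.4% in each of two replicates, 3 SD over the compound average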;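 also: 0% = DMSO untreated cells without growth and 100% = 10 µM 1-NA-PP1 full growth; higher means more yeast growth rescued from 5-FOA killing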); details: S. cerevisiae cbk1-as DSE1-URA3 strain, 5-FOA growth OD615, 2 d; at 50 µM; stronger effect = higher value
[16] = H69AR cells + 2 uM doxorubicin, measured here: viability with 2 uM doxorubicin, stronger effect = lower value
[17] = H69AR cells, compound alone cytotoxicity

Structure (SMILES) | viability [1] [%] | Her2 level [2] | viability [3] | viability [4] | viability [5] | differential viability (reversal) ([6]; H69AR cells + 2 uM doxorubicin) | viability [6, 16] [%] | viability [6, 17] [%] | inhibition [7] | inhibition [8] | growth inhibition [9] | growth inhibition [10] | viability increase [11] | viability [12] | viability [13] | inhibition [14] | RAM network inhibition [15]
O=C(c1ccco1)N1CCN(C(=O)C2CC(c3ccc(F)cc3)=NO2)CC1 (stereo unspecified) | 88 | 112% (inactive) | 88% (inactive) | 94.1% (inactive) | 88.5% (inactive) | 0.74% (inactive) | 87.8 | 88.5 | -1.15% (inactive) | -4.17% (inactive) | -1.38% (inactive) | 22% (inactive) | -1.41% (inactive) | 106% (inactive) | 105% (inactive) | 0.47% (inactive) | 5.01% (inactive)
COc1ccc(C)cc1S(=O)(=O)N1CCN(S(=O)(=O)c2cc(C)ccc2OC)CC1 | 110 | 114% (inactive) | 110% (inactive) | 96.5% (inactive) | 95% (inactive) | -0.24% (inactive) | 95.2 | 95 | -5.47% (inactive) | -9.03% (inactive) | -15.6% (inactive) | -26.2% (inactive) | -0.01% (inactive) | 93.8% (inactive) | 90.9% (inactive) | 2.31% (inactive) | 3% (inactive)
Cc1occc1C(=O)N1CCN(Cc2ccccc2)CC1 | 85.5 | 89% (inactive) | 85.5% (inactive) | 98.1% (inactive) | 89.3% (inactive) | 3.23% (inactive) | 86 | 89.3 | 0.26% (inactive) | -5.5% (inactive) | -0.31% (inactive) | -15.5% (inactive) | -1.95% (inactive) | 94.7% (inactive) | 97.6% (inactive) |  | 2.68% (inactive)
O=C(CSc1ncnc2nc[nH]c12)c1ccc(Cl)cc1 | 76 | 98% (inactive) | 76% (inactive) | 63% (inactive) | 91.1% (inactive) | -8.57% (inactive) | 99.7 | 91.1 | -3.47% (inactive) | 2.13% (inactive) | 1.02% (inactive) | 11.4% (inactive) | -1.43% (inactive) | 39.8% (inactive) | 37.7% (inactive) | 1.29% (inactive) | 5.06% (inactive)
COc1ccc(N2Cc3ccccc3C2)cc1Cl | 118 | 114% (inactive) | 118% (inactive) | 81.9% (inactive) | 89.9% (inactive) | -4.19% (inactive) | 94 | 89.9 | -4.27% (inactive) | -9.17% (inactive) | -2.97% (inactive) | -10.6% (inactive) | 0.04% (inactive) | 94% (inactive) | 87.7% (inactive) |  | 7.11% (inactive)
CC(=O)C1=C(N2CCCCC2)CCC1=O | 86 | 101% (inactive) | 86% (inactive) | 109% (inactive) | 98.3% (inactive) | 11.5% (inactive) | 86.8 | 98.3 | -5.81% (inactive) | 5.33% (inactive) | 2.54% (inactive) | 4.54% (inactive) | -2.01% (inactive) | 94.5% (inactive) | 94.7% (inactive) |  | 0.55% (inactive)
Clc1ccc(SCCCCn2ccnc2)cc1 | 90.5 | 113% (inactive) | 90.5% (inactive) | 102% (inactive) | 99.2% (inactive) | 10.9% (inactive) | 88.3 | 99.2 | 1.22% (inactive) | -1% (inactive) | 1.02% (inactive) | -14.2% (inactive) | 0.79% (inactive) | 64.8% (inactive) | 65.7% (inactive) | 0.96% (inactive) | -0.38% (inactive)
CC(CCc1ccccc1)NC(=O)C1CCCN(c2nnc(-n3cccc3)s2)C1 (stereo unspecified) | 89.5 | 86.5% (inactive) | 89.5% (inactive) | 97.1% (inactive) | 82.6% (inactive) | 0.56% (inactive) | 82 | 82.6 | -0.38% (inactive) | -3.17% (inactive) | -16.5% (inactive) | 0.105% (inactive) | -1.84% (inactive) | 93.5% (inactive) | 96% (inactive) |  | 2.83% (inactive)
Cc1cc(NC(=O)c2cccc(S(=O)(=O)N3CC(c4ccccc4)CC3=O)c2)no1 (stereo unspecified) | 92 | 97.5% (inactive) | 92% (inactive) | 98.8% (inactive) | 97.6% (inactive) | 6.25% (inactive) | 91.3 | 97.6 | -6.4% (inactive) | 3.33% (inactive) | -15.3% (inactive) | -8.59% (inactive) | 1.83% (inactive) | 96.8% (inactive) | 90.5% (inactive) | 1.83% (inactive) | 5.71% (inactive)
COc1ccc(CC(=O)NCc2nnc(SCC(=O)Nc3nccs3)n2-c2ccccc2)cc1 | 99.5 | 98% (inactive) | 99.5% (inactive) | 98.4% (inactive) | 96.6% (inactive) | 2.73% (inactive) | 93.9 | 96.6 | -4.4% (inactive) | -3.67% (inactive) | -3.97% (inactive) | 7.4% (inactive) | -1.27% (inactive) | 102% (inactive) | 96.7% (inactive) | 1.48% (inactive) | 6.87% (inactive)
